Test results as given in PubChem BioAssay.
Calls of active or inactive are those of the source.

Legend:
[1] = E. coli DRC41 culture turbidity changes, primary screen, E. coli filamentation inducer project, strain DRC41, OD650, 48 h (AID 1152);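 further: E. coli MC1000 strain DRC41 lacking acrAB efflux pump and sulA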; settings: E. coli DRC41 (acrAB sulA), higher = more signal, called active from +8 up or from −8 down
[2] = small-molecule binders of probe aLefty1, primary screen, biochemical, small-molecule microarray, 635/667 nm fluorescence (AID 1153); settings: higher = more signal;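 further: score merges spot fluorescence with signal-to-noise ratio from the scanned slide images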
[3] = PSAC antagonists in infected red cells, primary screen, cell-based, P. falciparum Indochina, OD700, 1 h (AID 1154); settings: P. falciparum Indochina infected RBC osmotic lysis, higher = more signal, called active from +8 up or from −8 down
[4] = PSAC antagonists in infected red cells, primary screen, cell-based, P. falciparum Indochina, OD700, 2 h (AID 1155);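 further: lysis reports solute entry through the parasite surface anion channel PSAC; channel blockers reduce lysis of infected cells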; settings: P. falciparum Indochina infected erythrocytes, osmotic lysis OD700; higher = more signal, called active from +8 up or from −8 down
[5] = osmotic lysis modulators in infected erythrocytes, primary screen, PSAC antagonist project, cell-based, P. falciparum Indochina, OD700, 3 h (AID 1156); settings: higher = more signal, called active from +8 up or from −8 down
[6] = PSAC antagonists in infected red cells, primary screen, cell-based, P. falciparum Indochina, OD700, 18 h (AID 1157); settings: P. falciparum Indochina infected erythrocytes, osmotic lysis OD700, 18 h; higher = more signal, called active from +8 up or from −8 down
[7] = modulators of S6 phosphorylation in cells, primary screen, cell-based, A549, cytoblot, luminescence, serum-stimulated (AID 1158); settings: A549 phospho-S6 cytoblot, 5 h, higher = more signal;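 further: serum-stimulated A549 lung adenocarcinoma cells; signal is phosphorylated S6 detected by cytoblot immunostaining with HRP secondary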
[8] = biological target: NADPH oxidase 2 (Homo sapiens) (UniProt P04839); test: NOX2-dependent H2O2 signal modulators, primary screen, NOX inhibitor project, cell-based, HEK293-NOX2, PMA-stimulated, Amplex Red fluorescence (AID 1159); settings: 45 min, higher = more signal, called active from +8 up or from −8 down; further: test concentration not given here
[9] = biological target: NADPH oxidase 4 (Homo sapiens) (UniProt Q9NPH5); test: NOX4-dependent H2O2 signal modulators, primary screen, NOX inhibitor project, cell-based, HEK293-NOX4, tetracycline-induced, Amplex Red fluorescence (AID 1160); settings: 45 min, higher = more signal, called active from +8 up or from −8 down
[10] = biological target: NADPH oxidase 5 (Homo sapiens) (UniProt Q96PH1); test: NOX5-dependent H2O2 signal modulators, primary screen, NOX inhibitor project, cell-based, HEK293-NOX5, Amplex Red fluorescence (AID 1161); settings: HEK293-NOX5, ionomycin, 45 min, higher = more signal
[11] = A549 cell viability effects, profiling panel, calcein-AM fluorescence, 48 h, basal (AID 1162); settings: higher = more signal; further: test concentration not given here
[12] = adipocyte viability effects, profiling panel, cell-based, 3T3-L1 adipocytes, calcein-AM fluorescence, 48 h, basal (AID 1163); settings: 3T3-L1 adipocytes viability, higher = more signal; further: test concentration not given here
[13] = HepG2 cell viability effects, profiling panel, calcein-AM fluorescence, 48 h, basal (AID 1164); settings: higher = more signal; further: test concentration not given here
[14] = MM1S cell viability effects, profiling panel, calcein-AM fluorescence, 48 h, basal (AID 1165); settings: higher = more signal;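 further: viability of MM1S multiple myeloma cells under basal unstimulated conditions; test concentration not given here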
[15] = basal RPMI8226 viability, no added stimulus, profiling panel, cell-based, calcein-AM fluorescence, 48 h, PK04 Diversity Set (AID 1166); settings: RPMI8226 myeloma viability, higher = more signal;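 further: cells grown under basal conditions without added stimulus; test concentration not given here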
[16] = basal HepG2 mitochondrial membrane potential changes, profiling panel, cell-based, JC-1 fluorescence, 24 h, 100 nL compound (AID 1167); settings: higher = more signal; further: test concentration not given here
[17] = basal 3T3-L1 adipocyte mitochondrial potential changes, profiling panel, cell-based, JC-1 fluorescence, 3T3-L1 adipocytes, 24 h, 100 nL compound (AID 1168); settings: JC-1 mitochondrial fluorescence, higher = more signal, called active from +8 up or from −8 down; further: test concentration not given here
[18] = basal RPMI8226 mitochondrial membrane potential changes, profiling panel, cell-based, JC-1 fluorescence, 24 h, 100 nL compound (AID 1169); settings: RPMI8226 myeloma, JC-1 mitochondrial potential fluorescence, higher = more signal; further: test concentration not given here
[19] = basal MM1S mitochondrial membrane potential changes, profiling panel, cell-based, JC-1 fluorescence, 24 h, 100 nL compound (AID 1170); settings: higher = more signal; further: test concentration not given here
[20] = A549 lung cancer cell viability effects, profiling panel, resazurin fluorescence, 24 h, PK04 Diversity Set (AID 1171); settings: higher = more signal, called active from +8 up or from −8 down; further: test concentration not given here

Chain of NADPH oxidase 5 (Homo sapiens) (Q96PH1 whole entry, looked up): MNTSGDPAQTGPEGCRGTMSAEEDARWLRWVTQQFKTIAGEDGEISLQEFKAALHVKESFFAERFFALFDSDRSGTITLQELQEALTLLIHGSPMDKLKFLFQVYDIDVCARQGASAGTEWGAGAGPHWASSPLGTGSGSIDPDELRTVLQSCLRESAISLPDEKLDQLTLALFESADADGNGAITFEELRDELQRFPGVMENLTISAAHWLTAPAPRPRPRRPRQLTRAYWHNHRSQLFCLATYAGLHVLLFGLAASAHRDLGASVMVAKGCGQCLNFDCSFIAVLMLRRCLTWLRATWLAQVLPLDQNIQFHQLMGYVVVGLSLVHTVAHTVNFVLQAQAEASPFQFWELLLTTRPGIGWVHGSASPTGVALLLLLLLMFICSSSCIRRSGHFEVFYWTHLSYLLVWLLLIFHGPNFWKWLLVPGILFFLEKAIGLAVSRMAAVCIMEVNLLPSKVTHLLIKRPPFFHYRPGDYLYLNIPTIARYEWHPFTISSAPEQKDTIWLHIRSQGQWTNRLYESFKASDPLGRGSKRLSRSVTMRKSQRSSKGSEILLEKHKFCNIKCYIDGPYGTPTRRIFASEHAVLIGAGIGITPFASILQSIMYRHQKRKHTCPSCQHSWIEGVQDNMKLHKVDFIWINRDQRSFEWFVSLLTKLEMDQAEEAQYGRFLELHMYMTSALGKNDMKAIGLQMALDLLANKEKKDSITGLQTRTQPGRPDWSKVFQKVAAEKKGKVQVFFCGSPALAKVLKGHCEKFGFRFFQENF
Chain of NADPH oxidase 4 (Homo sapiens) (Q9NPH5 whole entry, looked up): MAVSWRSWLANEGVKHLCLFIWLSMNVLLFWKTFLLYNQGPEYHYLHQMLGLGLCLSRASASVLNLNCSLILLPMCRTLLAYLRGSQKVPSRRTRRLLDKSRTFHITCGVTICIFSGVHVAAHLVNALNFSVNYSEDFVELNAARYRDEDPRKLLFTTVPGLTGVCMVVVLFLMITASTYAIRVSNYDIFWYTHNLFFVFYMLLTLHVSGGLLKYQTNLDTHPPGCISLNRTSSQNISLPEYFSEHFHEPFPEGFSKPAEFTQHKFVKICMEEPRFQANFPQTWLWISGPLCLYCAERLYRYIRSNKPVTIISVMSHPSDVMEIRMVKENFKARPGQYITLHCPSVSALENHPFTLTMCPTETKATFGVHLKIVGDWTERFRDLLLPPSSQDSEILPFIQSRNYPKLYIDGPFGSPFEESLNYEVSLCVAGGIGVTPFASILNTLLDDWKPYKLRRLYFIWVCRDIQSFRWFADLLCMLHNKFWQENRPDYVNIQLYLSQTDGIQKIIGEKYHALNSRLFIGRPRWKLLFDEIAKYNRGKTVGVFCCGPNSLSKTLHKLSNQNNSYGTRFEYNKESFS
Chain of NADPH oxidase 2 (Homo sapiens) (P04839 whole entry, looked up): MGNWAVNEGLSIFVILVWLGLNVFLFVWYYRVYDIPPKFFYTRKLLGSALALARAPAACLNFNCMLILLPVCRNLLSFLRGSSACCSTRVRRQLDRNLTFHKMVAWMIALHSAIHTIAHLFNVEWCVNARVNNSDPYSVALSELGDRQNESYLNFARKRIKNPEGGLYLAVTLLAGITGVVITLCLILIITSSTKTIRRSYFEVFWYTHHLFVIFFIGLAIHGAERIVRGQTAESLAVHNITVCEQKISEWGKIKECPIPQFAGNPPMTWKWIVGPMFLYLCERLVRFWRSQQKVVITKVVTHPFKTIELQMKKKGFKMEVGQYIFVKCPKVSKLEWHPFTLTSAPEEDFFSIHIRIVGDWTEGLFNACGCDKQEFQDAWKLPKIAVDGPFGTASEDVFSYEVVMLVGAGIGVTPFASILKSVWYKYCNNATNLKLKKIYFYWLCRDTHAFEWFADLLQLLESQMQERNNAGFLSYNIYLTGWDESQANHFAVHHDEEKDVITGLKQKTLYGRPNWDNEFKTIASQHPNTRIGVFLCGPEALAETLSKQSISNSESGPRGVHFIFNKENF

Compound | z-score [1] | composite z-score [2] | z-score [3] | z-score [4] | z-score [5] | z-score [6] | z-score [7] | z-score [8] | z-score [9] | z-score [10] | z-score [11] | z-score [12] | z-score [13] | z-score [14] | z-score [15] | z-score [16] | z-score [17] | z-score [18] | z-score [19] | z-score [20]
O=C(NN=C1C[C@@H](O)[C@@H](O)[C@@H]2[C@@H]3C(=O)N(c4cccc(Oc5ccccc5)c4)C(=O)[C@@H]3CC[C@@H]12)OCc1ccccc1 | -0.385 (inactive) | 0.101 | 2.57 (inactive) | 0.237 (inactive) | 1.09 (inactive) | 0.0572 (inactive) | -0.818 | 1.05 (inactive) | -2.06 (inactive) | 0.134 | 0.359 | 0.51 | -0.492 | -0.0408 | -0.238 | -0.659 | -0.0191 (inactive) | 0.682 | 0.615 | 0.413 (inactive)
C=C(/C(=C/C[C@@H](OC(=O)c1ccncc1)c1ccc(OCCO)cc1)c1cnc2ccccc2c1)C(C)C | 1.13 (inactive) | -0.0199 | 12.8 (active) | 4.25 (inactive) | -1.77 (inactive) | -0.0139 (inactive) | 0.13 | -2.73 (inactive) | -0.648 (inactive) | -3.24 | 0.476 | 0.443 | -0.477 | -1.78 | 0.448 | 2.2 | -0.883 (inactive) | -0.736 | -0.48 | -0.464 (inactive)
CCOC(=O)[C@H](CC(C)C)NC(=O)CCC1CC(OC(=O)NCc2cccc3ccccc23)CC2(CCCC(COC(=O)NCCc3ccccc3OC)O2)O1 (stereo not given in full) | -0.596 (inactive) | -0.147 | -1.28 (inactive) | -0.0901 (inactive) | -0.868 (inactive) | 0.298 (inactive) | 0.0059 | 0.527 (inactive) | 0.69 (inactive) | 1.02 | -0.571 | -0.187 | -0.766 | 0.0779 | -0.407 | 0.602 | -0.0276 (inactive) | -0.0975 | -0.157 | 0.45 (inactive)
CCOC(=O)C1=CC[C@H]2C(=O)N(CC)C(=O)[C@@H]12 | -0.457 (inactive) | -0.0412 | 1.09 (inactive) | 1.21 (inactive) | 0.253 (inactive) | 0.804 (inactive) | -0.45 | -0.0988 (inactive) | 0.484 (inactive) | 0.829 | -0.148 | 0.0888 | -0.622 | -0.0999 | 0.0317 | -0.342 | -0.362 (inactive) | 0.0877 | -0.517 | 1.17 (inactive)
CC1CC/C=C\[C@H]2OC34C=CCN(C(C)C)C(=O)[C@H]3N(CCCO)C(=O)[C@@H]4C2C(=O)O1 (stereo not given in full) | 0.658 (inactive) | -0.0536 | 0.0261 (inactive) | -0.0331 (inactive) | -0.0769 (inactive) | -0.207 (inactive) | -0.251 | 1.57 (inactive) | 0.213 (inactive) | 2.02 | -0.478 | -0.156 | -0.381 | -0.929 | 0.449 | 0.486 | 0.51 (inactive) | -0.0642 | 0.687 | 0.385 (inactive)
O=C1c2ccccc2[C@@]2(Cc3ccccc3N(C3CC3)C2=O)[C@H](c2ccc(CO)cc2)N1Cc1ccccc1C(F)(F)F | -0.262 (inactive) | 0.566 | 0.949 (inactive) | -0.28 (inactive) | -0.31 (inactive) | -1.41 (inactive) | 1.01 | 0.136 (inactive) | -1.4 (inactive) | -0.129 | 0.238 | 0.4 | -0.772 | 0.306 | -0.522 | 1.13 | -0.474 (inactive) | 0.84 | -1.56 | 0.164 (inactive)
O=C1C[C@]2(c3ccc([N+](=O)[O-])cc3)C(=O)N(CCN3CCOCC3)c3cc(CO)ccc3[C@H]2N1CC12CC3CC(CC(C3)C1)C2 | 0.319 (inactive) | 0.056 | 1.4 (inactive) | -0.103 (inactive) | 1.68 (inactive) | 0.45 (inactive) | 0.349 | 0.194 (inactive) | -1.09 (inactive) | -2.03 | -0.677 | 0.15 | -0.227 | -0.208 | -1.96 | -0.141 | 0.0692 (inactive) | -0.043 | 0.0356 | 0.723 (inactive)
